PubChem BioAssay (NCATS)
Inconclusive results are not listed. Active and inactive are the calls of the source. Calls come from the whole dose curve; as a rule, active = well fitted inhibition curve with a large enough effect; inconclusive = small, poorly fitted or top-dose-only effect; inactive = flat fitted curve, though single readings scatter.

assay: qHTS of Trypanosoma Brucei Inhibitors: LOPAC Validation (AID 624147); conditions: purified enzyme assay, luminescence, 45 min; series mostly up to 57.5 µM
From the text: Members of the Trypanosomatidae family of parasitic protozoans cause a spectrum of diseases throughout the tropical and subtropical world. Sleeping sickness, caused by two subspecies of Trypanosoma brucei, is endemic to areas of sub-Saharan Africa, while Chagas' disease, a manifestation of Trypanosoma cruzi infection, is prevalent throughout Central and South America. In addition, many species of Leishmania are responsible for a range of cutaneous and visceral diseases, causing ulcers, destructive lesions and kalaazar, a lethal infection of the viscera. These diseases cause severe public health and economic burdens on populations that are often already caught in a tragic cycle of poverty, poor nutrition and disease. Collectively, parasites of the trypanosomatid family infect 30 million people worldwide (~500 million live in endemic areas), and account for ~130K deaths annually. Existing treatments have developed little in the past 50 years, and suffer from toxicity, poor efficacy and resistance; the goal of this project is to develop lead drugs that will be suitable for entry into pre-clinical trials.
Glycolysis in axenically cultured T. cruzi, representing the intracellular pathogenic stage, is also essential for these parasites. {Engel, 1987} This project aims to discover and optimize selective inhibitors of the glycolytic enzyme pyruvate kinase (PYK) from Trypanosoma brucei, the parasite that causes sleeping sickness. […] Trypanosomatid PYKs show significant differences from their human counterparts including only 47-50% sequence identity and different allosteric and activation properties.{Callens, 1992} To this end, a qHTS was done against the MLSMR to discover inhibitors.
NIH Molecular Libraries Probe Production Network [MLPCN]
NIH Chemical Genomics Center [NCGC]
PI Name: Malcolm Walkinshaw, University of Edinburgh
2 uL of TbPYK/substrate buffer (columns 1-3, 5-48) are dispensed into Greiner white solid bottom 1536-well assay plates; column 4 receives only TEA buffer as 0x TbPYK controls. Compounds are then transferred via Kalypsys pin tool equipped with 1536-pin array (10 nL slotted pins, V&P Scientific, San Diego, CA). Following addition of compound, 2 uL of ADP (130 uM final concentration, all columns) is added to initiate the reaction. The plates are then incubated at room temperature for 45 minutes. Kinase-Glo Plus reagent is added (3 uL) and plates incubated for 10 minutes, before being transferred to a ViewLux high-throughput CCD imager (PerkinElmer) wherein single end-point measurements of luminescence are acquired using a clear filter. All reagents are diluted in an assay buffer consisting of 50 mM TEA (pH 7.2), 100 mM KCl, 10 mM MgCl2, 0.05% BSA and 0.01% Tween-20.
All screening operations will be performed on a fully integrated robotic system (Kalypsys, San Diego, CA) containing one RX-130 and two RX-90 anthropomorphic robotic arms (Staeubli, Duncan, SC). Library plates will be screened starting from the lowest and proceeding to the highest concentration. Vehicle-only plates, with DMSO being pin-transferred to columns 5-48, will be inserted uniformly at the beginning and the end of each library in order to monitor and record any shifts in the background, which can be affected by reagent dispensers or loss in enzyme activity over time. Screening data will be corrected, normalized, and concentration-effect relationships will be derived by using publicly-available curve fitting algorithms developed in-house (http://ncgc.nih.gov/pub/openhts).

Row | Structure (SMILES) | outcome
1 | NC(=O)c1cccc(N)c1 | inactive
2 | OCc1ccc(-c2nn(Cc3ccccc3)c3ccccc23)o1 | inactive
3 | NC(=O)c1ccc2[nH]ccc2c1 | inactive
4 | COc1cc2ncnc(Nc3cccc(Cl)c3)c2cc1OC | inactive
5 | CCCCS(=N)(=O)CCC(N)C(=O)O (configuration not stated) | inactive
6 | CCN1CCCC1CNC(=O)c1cc(S(N)(=O)=O)ccc1OC (configuration not stated) | inactive
7 | CC1CC2C3CCC4=CC(=O)C=C[C@]4(C)[C@@]3(F)[C@@H](O)C[C@]2(C)[C@@]1(O)C(=O)CO (some centres not stated) | inactive
8 | CCN(CC)CC#CCOC(=O)C(O)(c1ccccc1)C1CCCCC1 (configuration not stated) | inactive
9 | COc1cc2nc(N3CCCN(C)CC3)nc(NC3CCN(Cc4ccccc4)CC3)c2cc1OC | inactive
10 | CC(=O)[C@H]1CC[C@H]2[C@@H]3CCC4=CC(=O)CC[C@]4(C)[C@H]3CC[C@]12C | inactive
11 | CCN(CC)CCn1c(=O)c(Cc2ccc(OC)cc2)nc2ccccc21 | inactive
12 | Cc1ccc(S(=O)(=O)N[C@@H](Cc2ccccc2)C(=O)CCl)cc1 | inactive
13 | O=C(O)C1CCCN(CCC=C(c2ccccc2)c2ccccc2)C1 (configuration not stated) | inactive
14 | CC1=C(C(=O)O)N2C(=O)[C@@H](NC(=O)C(N)c3ccccc3)[C@H]2SC1 (some centres not stated) | inactive
15 | N[C@@H](Cc1ccc(O)c(O)c1)C(=O)O | inactive
16 | CC(C)NCC(O)c1ccc(NS(C)(=O)=O)cc1 (configuration not stated) | inactive
17 | Nc1nc(N)c2nc(CNc3ccc(C(=O)NC(CCC(=O)O)C(=O)O)cc3)cnc2n1 (configuration not stated) | inactive
